We go through 24 compounds from PubChem BioAssay.

Assay [1] is described as follows: StAR promoter reporter inhibitors, counter-screen for LRH-1 inverse agonist project, cell-based, luminescence, high throughput (AID 651611; in the data active means inhibition above about 28%). The settings on record: StAR promoter luciferase reporter counterscreen, at 3.6 µM, stronger effect = higher value.
Assay [2] addresses Nuclear receptor subfamily 5 group A member 2 (Homo sapiens) (UniProt O00482). Briefly: LRH-1 (NR5A2) inverse agonists, retest, confirmation, cell-based, luminescence (AID 651613; in the data active means inhibition above about 42%;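 further: HEK293T cells co-transfected with LRH-1 and StAR promoter luciferase reporter; 0% = vehicle wells and 100% = parental cells lacking receptor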). The settings on record: cell-based LRH-1 luciferase reporter, inverse agonism; at 3.6 µM; stronger effect = higher value.
Assay [3] has as its target Steroidogenic factor 1 (Homo sapiens) (UniProt Q13285). Nature of the assay: SF1 (NR5A1) inverse agonists, counter-screen for LRH-1 inverse agonist project, cell-based, luminescence, high throughput (AID 651614).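 Further: cells cotransfected with StAR promoter reporter and SF1 expression vector; 0% = vehicle on cells with receptor and 100% = vehicle on cells lacking receptor.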 The settings on record: cell-based SF1 luciferase reporter, at 3.6 µM, stronger effect = higher value.
Assay [4] in a line: VP16 transactivation reporter inhibitors, counter-screen for LRH-1 inverse agonist project, cell-based, luminescence, high throughput (AID 651615; in the data active means inhibition above about 33%). The conditions noted are these: Gal4-VP16 luciferase reporter cells, at 3.6 µM, stronger effect = higher value.
Assay [5] deals with Photoreceptor-specific nuclear receptor (Homo sapiens) (UniProt Q9Y5X4). Nature of the assay: NR2E3 agonist confirmation in cells, cell-based, luminescence, CHO-S two-hybrid (AID 624378;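 active means average inhibition above a cutoff equal to the mean inhibition of all tested compounds plus one SD, cut at about 70% in these data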;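 further: 0% = DMSO in NR2E3 cells and 100% = DMSO in cells lacking NR2E3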). The conditions noted are these: CHO-S mammalian two-hybrid NR2E3-NCOR, luciferase luminescence; at 3.98 µM; stronger effect = higher value.
Sequence of Photoreceptor-specific nuclear receptor (Homo sapiens) (Q9Y5X4 whole entry, looked up, the tested form may be a part): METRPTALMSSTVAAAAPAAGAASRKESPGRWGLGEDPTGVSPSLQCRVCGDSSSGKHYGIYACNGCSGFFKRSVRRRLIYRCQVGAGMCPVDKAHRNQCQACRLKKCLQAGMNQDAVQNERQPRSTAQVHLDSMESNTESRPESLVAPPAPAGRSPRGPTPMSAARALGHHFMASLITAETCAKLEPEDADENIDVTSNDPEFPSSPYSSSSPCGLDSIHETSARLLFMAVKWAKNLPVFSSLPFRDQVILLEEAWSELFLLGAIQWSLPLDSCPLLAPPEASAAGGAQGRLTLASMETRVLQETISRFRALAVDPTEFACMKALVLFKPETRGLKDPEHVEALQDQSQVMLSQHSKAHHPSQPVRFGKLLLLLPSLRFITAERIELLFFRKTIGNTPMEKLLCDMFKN
Assay [6] in a line: GAL4-VP16 reporter modulators, confirmation, counter-screen for NR2E3 agonist project, cell-based, luminescence, CHO-S, high throughput (AID 624379;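 active means mean inhibition above a cutoff equal to the average over all tested compounds plus one standard deviation, cut at about 70% in these data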;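 further: luciferase from a UAS reporter driven by GAL4-VP16 transactivation; 0% = DMSO with VP16-transfected cells and 100% = DMSO with cells lacking VP16; higher means less reporter light so more repression of VP16 activity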). The conditions noted are these: CHO-S GAL4-VP16 luciferase reporter, at 3.98 µM, stronger effect = higher value.
For assay [7], the target named is Nuclear receptor coactivator 1 (Homo sapiens) (UniProt Q15788). Briefly: SRC1 coactivator transcriptional activity inhibitors, confirmation, cell-based, luminescence, quadruplicate (AID 588820;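 active means mean inhibition above 46.68%, the untreated control wells mean plus 3 SD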;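 further: 0% = DMSO wells and 100% = gossypol 36 µM treated wells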). The conditions noted are these: HEK293 GAL4-SRC1 luciferase reporter, at 3.6 µM, stronger effect = higher value.
Sequence of Nuclear receptor coactivator 1 (Homo sapiens) (Q15788 whole entry, looked up, the tested form may be a part): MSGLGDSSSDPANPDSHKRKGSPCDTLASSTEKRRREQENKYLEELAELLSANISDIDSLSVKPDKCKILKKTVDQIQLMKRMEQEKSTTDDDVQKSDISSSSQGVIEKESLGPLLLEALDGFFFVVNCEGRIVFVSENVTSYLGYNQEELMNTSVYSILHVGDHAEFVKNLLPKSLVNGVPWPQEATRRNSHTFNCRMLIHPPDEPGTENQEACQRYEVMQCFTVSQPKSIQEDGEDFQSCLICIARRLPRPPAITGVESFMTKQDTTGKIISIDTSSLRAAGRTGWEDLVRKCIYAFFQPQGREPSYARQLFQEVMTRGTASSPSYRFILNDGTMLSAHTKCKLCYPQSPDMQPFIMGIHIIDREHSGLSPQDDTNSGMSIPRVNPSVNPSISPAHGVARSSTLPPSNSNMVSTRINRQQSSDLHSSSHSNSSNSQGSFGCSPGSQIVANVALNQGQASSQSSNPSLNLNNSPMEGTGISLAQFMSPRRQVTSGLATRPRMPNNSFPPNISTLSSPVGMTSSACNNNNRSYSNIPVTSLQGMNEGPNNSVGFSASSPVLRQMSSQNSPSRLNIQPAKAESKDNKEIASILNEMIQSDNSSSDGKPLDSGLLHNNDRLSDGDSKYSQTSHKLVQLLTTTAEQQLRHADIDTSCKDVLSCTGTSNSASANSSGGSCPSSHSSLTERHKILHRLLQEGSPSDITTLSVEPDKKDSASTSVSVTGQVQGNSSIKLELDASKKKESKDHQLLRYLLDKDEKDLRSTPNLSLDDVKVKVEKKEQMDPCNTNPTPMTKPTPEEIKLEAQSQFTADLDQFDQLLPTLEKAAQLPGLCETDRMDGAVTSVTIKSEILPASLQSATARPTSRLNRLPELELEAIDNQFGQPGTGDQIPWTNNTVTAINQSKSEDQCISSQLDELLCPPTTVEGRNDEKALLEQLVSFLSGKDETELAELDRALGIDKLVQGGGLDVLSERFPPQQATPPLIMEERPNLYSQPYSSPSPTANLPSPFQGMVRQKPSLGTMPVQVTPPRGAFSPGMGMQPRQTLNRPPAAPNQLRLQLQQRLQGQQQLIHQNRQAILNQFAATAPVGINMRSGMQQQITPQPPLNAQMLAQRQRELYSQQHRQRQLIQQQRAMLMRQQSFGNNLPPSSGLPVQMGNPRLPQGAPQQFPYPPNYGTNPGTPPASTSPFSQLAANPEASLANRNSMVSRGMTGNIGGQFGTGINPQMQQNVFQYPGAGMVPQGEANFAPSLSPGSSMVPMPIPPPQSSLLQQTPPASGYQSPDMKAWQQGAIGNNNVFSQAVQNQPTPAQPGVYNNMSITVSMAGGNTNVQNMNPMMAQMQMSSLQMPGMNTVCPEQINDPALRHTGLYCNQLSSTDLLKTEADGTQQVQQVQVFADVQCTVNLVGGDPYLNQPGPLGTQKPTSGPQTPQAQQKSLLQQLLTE
Assay [8] can be described thus: VP16 transactivation inhibitors, counter-screen for SRC1 inhibitor project, cell-based, luminescence, high throughput (AID 588824; in the data active means inhibition above about 25%). The conditions noted are these: cell-based VP16 transactivation luciferase luminescence; at 3.6 µM; stronger effect = higher value.
The target in assay [9] is Receptor-interacting serine/threonine-protein kinase 2 (Homo sapiens) (UniProt O43353). Nature of the assay: NOD2-RIPK2 binding disruptors, retest, confirmation, fluorescence, CHO cells, BLA complementation, triplicate (AID 624370;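 active means mean inhibition across replicates above a set limit taken from the earlier primary screen, cut at about 21% in these data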;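 further: 0% = DMSO-only wells and the high end = clavulanate BLA-blocked wells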). The settings on record: CCF4 FRET, at 4.98 µM, stronger effect = higher value.
Sequence of Receptor-interacting serine/threonine-protein kinase 2 (Homo sapiens) (O43353 whole entry, looked up): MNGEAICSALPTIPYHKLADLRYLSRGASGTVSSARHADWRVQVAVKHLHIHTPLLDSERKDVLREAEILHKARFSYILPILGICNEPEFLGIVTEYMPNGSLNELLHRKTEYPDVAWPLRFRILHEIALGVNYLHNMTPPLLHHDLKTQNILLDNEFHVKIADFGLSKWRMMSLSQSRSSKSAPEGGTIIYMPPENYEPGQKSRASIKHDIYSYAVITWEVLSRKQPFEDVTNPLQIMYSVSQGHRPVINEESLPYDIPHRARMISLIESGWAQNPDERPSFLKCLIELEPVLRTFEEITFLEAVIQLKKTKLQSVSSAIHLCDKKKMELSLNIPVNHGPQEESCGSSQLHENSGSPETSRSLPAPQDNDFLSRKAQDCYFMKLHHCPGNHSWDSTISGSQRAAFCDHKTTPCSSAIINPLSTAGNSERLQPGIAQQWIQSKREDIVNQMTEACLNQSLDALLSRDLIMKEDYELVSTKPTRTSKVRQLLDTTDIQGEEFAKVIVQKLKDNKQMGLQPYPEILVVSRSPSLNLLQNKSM
Assay [10] is described as follows: beta-lactamase reporter inhibitors in CHO cells, confirmation, artefact control for NOD2-RIPK2 interaction inhibitor project, cell-based, CHO-K1 CMV-bla, CCF4 FRET, fluorescence (AID 624371;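 active means mean inhibition above the low-control mean inhibition plus three low-control SD, cut at about 11% in these data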;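 further: 0% = DMSO only wells and 100% = clavulanate high control wells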). The settings on record: CCF4 FRET ratio, counterscreen, at 4.98 µM, stronger effect = higher value.
Assay [11] relates to transactivating tegument protein VP16 (Human herpesvirus 1). Nature of the assay: VP16 transactivation reporter inhibitors, counter-screen for SRC2 inhibitor project, cell-based, luminescence, single concentration (AID 652007; in the data active means inhibition above about 36%). The conditions noted are these: cell-based VP16 transactivation luciferase reporter, at 8.9 µM, stronger effect = higher value.
Assay [12] has as its target Nuclear receptor coactivator 2 (Homo sapiens) (UniProt Q15596). Briefly: SRC2 coactivator transcriptional activity inhibitors, confirmation, cell-based, luminescence, HEK293, triplicate (AID 652008;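 active means mean inhibition above 46.5%, the solvent-only control mean plus 3 SD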;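 further: 0% = DMSO-treated cells and 100% = Gossypol at 36 µM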). The conditions noted are these: HEK293 GAL4-SRC2 luciferase reporter, at 8.9 µM, stronger effect = higher value.

A number with no mark means an inactive call. The list shows a part of the results. Activity calls are given as the source filed them. Unless noted, no stated cut-off is given here; in the data, active means inhibition above about 44%; inactive means the rest.

Sequence of Steroidogenic factor 1 (Homo sapiens) (Q13285 whole entry, looked up, the tested form may be a part): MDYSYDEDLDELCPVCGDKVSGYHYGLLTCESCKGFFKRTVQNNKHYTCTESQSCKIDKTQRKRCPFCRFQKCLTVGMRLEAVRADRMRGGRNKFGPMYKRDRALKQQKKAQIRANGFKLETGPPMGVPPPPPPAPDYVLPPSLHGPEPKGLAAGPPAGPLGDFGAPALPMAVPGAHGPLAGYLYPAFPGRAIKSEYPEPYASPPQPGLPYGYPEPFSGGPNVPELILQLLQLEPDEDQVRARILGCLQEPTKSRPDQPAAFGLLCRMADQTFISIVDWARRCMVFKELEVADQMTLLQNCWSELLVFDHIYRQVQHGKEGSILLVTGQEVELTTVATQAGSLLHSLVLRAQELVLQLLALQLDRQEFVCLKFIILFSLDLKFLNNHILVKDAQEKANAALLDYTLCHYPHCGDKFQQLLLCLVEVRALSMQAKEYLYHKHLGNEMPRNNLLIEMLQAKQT
Sequence of Nuclear receptor subfamily 5 group A member 2 (Homo sapiens) (O00482 whole entry, looked up): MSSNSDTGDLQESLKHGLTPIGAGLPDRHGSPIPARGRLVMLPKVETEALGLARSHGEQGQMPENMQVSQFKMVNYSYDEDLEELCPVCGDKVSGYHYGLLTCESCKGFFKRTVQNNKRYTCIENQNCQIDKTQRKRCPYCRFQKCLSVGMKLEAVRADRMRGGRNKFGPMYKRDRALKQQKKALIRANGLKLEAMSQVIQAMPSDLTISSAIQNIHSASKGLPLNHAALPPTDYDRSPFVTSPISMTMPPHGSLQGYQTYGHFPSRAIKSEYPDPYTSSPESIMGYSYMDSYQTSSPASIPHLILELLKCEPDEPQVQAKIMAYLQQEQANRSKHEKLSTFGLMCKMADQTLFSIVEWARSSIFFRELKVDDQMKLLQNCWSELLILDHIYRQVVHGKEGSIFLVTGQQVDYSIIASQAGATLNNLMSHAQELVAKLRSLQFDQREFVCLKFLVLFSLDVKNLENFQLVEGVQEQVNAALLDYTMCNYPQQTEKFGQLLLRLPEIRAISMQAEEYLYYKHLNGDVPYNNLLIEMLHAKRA
Sequence of Nuclear receptor coactivator 2 (Homo sapiens) (Q15596 whole entry, looked up, the tested form may be a part): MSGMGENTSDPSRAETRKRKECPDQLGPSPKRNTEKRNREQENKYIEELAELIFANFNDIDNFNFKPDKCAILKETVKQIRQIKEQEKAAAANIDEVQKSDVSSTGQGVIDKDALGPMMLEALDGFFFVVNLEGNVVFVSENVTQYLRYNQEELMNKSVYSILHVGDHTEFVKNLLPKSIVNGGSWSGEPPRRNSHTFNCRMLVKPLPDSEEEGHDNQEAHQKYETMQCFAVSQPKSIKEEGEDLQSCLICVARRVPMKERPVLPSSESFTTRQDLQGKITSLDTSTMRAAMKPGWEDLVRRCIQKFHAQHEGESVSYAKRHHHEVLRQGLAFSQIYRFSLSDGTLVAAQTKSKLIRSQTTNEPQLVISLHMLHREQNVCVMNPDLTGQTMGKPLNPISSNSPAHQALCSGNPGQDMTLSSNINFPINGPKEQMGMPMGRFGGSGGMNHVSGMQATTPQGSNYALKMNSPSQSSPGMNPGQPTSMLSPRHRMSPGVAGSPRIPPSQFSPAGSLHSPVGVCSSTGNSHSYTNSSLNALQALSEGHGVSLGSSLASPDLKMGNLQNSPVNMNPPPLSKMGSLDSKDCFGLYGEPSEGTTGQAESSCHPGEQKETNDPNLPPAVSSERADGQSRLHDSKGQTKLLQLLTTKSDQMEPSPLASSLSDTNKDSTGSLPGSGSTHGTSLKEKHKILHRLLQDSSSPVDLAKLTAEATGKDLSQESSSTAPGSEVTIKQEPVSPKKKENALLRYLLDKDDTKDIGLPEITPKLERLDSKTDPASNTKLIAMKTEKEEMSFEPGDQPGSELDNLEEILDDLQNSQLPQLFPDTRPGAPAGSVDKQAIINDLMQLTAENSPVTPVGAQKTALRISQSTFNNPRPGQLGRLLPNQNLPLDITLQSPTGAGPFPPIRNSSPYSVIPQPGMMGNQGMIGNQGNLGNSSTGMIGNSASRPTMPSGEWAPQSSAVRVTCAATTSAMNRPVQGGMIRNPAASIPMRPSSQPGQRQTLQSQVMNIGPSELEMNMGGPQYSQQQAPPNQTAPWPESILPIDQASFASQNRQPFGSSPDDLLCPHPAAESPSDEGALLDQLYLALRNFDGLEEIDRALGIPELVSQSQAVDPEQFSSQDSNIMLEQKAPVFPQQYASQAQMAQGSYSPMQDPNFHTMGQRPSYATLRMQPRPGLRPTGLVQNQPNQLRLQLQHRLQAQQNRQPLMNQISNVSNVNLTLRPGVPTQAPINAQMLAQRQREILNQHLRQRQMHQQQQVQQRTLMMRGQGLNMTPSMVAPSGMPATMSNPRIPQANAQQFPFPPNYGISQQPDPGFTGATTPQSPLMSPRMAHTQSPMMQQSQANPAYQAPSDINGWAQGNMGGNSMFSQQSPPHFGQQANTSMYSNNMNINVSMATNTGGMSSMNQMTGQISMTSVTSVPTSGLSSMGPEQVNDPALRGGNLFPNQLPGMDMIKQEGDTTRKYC

For `O=[N+]([O-])c1cc(F)c(N2CCCCCC2)cc1N1CCNCC1`, the inhibition is 14.3% in [1], 54.1% (active) in assay [2], 54.7% (active) in assay [3] and 9.46% in assay [4].
As to `CC(=NCc1ccc2c(c1)OCO2)c1c(O)[nH]c(=O)[nH]c1=O`, the inhibition in assay [5] is 2.39%; in [6], 8.56%.
For the compound `COC(=O)C1=C(c2ccc(-c3ccccc3)c(F)c2)C[C@@H]2CC[C@H]1N2C(=O)N1CCOCC1`, the inhibition in [7] is 2.48%; in assay [8], 25.3%.
The corresponding values for `CC(=NNC(=S)N1CC2CCC(CC2)C1)c1nccs1` are 62.2% (active) and 74.4% (active).
As for `CCCCn1nnnc1C(CCc1ccccc1)N1CCC(n2c(=O)[nH]c3ccccc32)CC1` (stereo not given), the inhibition in assay [7] was -23.9%; in assay [8] it was 7.75%.
Take `C=C1C(=O)O[C@@H]2C[C@@H](C)[C@@H]3C4OC4C(=O)[C@@]3(C)[C@@H](O)[C@H]12` (stereo not given in full): the inhibition in assay [1] was -30%; in assay [2] it was 60.7% (active); in assay [3], 67.9% (active); in assay [4] it was 82.8% (active).
The corresponding values for `CCOC(=O)[C@]12Cc3cc(C)ccc3[C@H]1N(C1CCCCC1)C(=O)c1cc(OC)ccc12` are 63.5% (active), 97.4% (active), 78.2% (active) and 87.9% (active).
`CCOC(=O)[C@]12Cc3ccccc3[C@H]1N(C1CCCCC1)C(=O)c1cc(OC)ccc12`: the inhibition was 61.3% (active) in assay [9]; 0.28% in [10]; 55.3% (active) in assay [1]; 98% (active) in [2]; 58.9% (active) in assay [3]; 85.2% (active) in assay [4].
Consider `CCC(C)N1C(=O)/C(=C\c2ccc(N3CCCCCC3)cc2)C(=O)NC1=S` (stereo not given), for which the inhibition in assay [1] is 1.31%; in assay [2], 58.9% (active); in assay [3], 40.2%; in assay [4] it was -2.53%.
On the same counts, the results for `COC1/C=C/C=C(\C)Cc2cc(O)c(Cl)c(c2)N(C)C(=O)CC(OC(=O)C(C)C)C2(C)OC2C(C)C2CC1(O)NC(=O)O2` (stereo not given) are 64.9% (active), 60.1% (active), 62.5% (active) and 32.6% (active).
On the same counts, the results for `CCOC(=O)[C@]12Cc3ccc(C)cc3[C@H]1N(C1CCCCC1)C(=O)c1cc(OC)ccc12` are 77.2% (active), 104% (active), 75.1% (active) and 91.8% (active).
Consider `Cc1ccc2c(C)c3ccc4ccccc4c3c[n+]2c1`, for which the inhibition was 17.2% in assay [7]; 31.6% (active) in [8]; 28.1% (active) in assay [1]; 99.6% (active) in [2]; 39.4% in assay [3]; 78% (active) in assay [4].
For the compound `CCCCCCN=C(CC)c1c(O)n(CCCC)c(=O)[nH]c1=O`, the inhibition is 84.2% (active) in assay [5] and 56.9% in assay [6].
`O=c1[nH]c2ccccc2n1C1CCN(Cc2ccc(-c3[nH]c4cc5ncnc5cc4nc3-c3ccccc3)cc2)CC1`: the inhibition in assay [1] is 42.3% (active); in assay [2] it was 64.2% (active); in [3], 44% (active); in assay [4], 25%.
On the same counts, the results for `CCN1CCN(c2cc(N3CCCC3)c([N+](=O)[O-])cc2F)CC1` are 1.38%, 51.2% (active), 46.4% (active) and 15.6%.
For `COc1ccc2c(c1)/C(=C/c1cnc[nH]1)C(=O)N2`, the inhibition is 13.1% in assay [7]; 19% in [8]; 59.4% (active) in [1]; 85.8% (active) in assay [2]; 72.9% (active) in assay [3]; 11.2% in [4].
As to `CC1=CC(O)C(O)C2(C)C1CC1OC(=O)CC3C(C)C(O)C(=O)C2C13CO` (stereo not given), the inhibition in assay [1] was 18.7%; in assay [2] it was 43% (active); in [3] it was 45.9% (active); in [4], -0.77%.
For `CCCCC(CC)COCCCN=Cc1c(O)[nH]c(=S)[nH]c1=O` (stereo not given), the inhibition is 29.9% in assay [7] and 17.5% in assay [8].
As for `N#Cc1c(Br)n(C2OC(CO)C(O)C2O)c2ncnc(N)c12` (stereo not given), the inhibition is 40.9% in [7]; 29.9% (active) in assay [8]; 61.8% (active) in [1]; 77.3% (active) in [2]; 63.2% (active) in [3]; 48.6% (active) in assay [4]. Besides, the inhibition in [11] was -16.7%; in [12], 54.4% (active).
In the case of `COc1cc2c(cc1OC)C1C(=O)c3ccc4c(c3OC1CO2)CC(C(C)C)O4` (stereo not given), the inhibition in assay [7] was -30.2%; in [8], 41.4% (active); in [1], 40.3% (active); in assay [2] it was 71.2% (active); in [3], 73.1% (active); in assay [4] it was 65.5% (active).
Consider `CCOc1cc(C=O)ccc1O`, for which the inhibition is -4.06% in [1], 41.4% (active) in assay [2], 47.9% (active) in assay [3] and -3.05% in assay [4].
Turning to `CCN(CC)C1=NC(=[N+](CC)CC)c2ccccc21`, the inhibition in assay [7] is 9.91%; in assay [8], 31.1% (active); in assay [1], 33.7% (active); in assay [2], 107% (active); in assay [3], 74.5% (active); in assay [4] it was 85.6% (active).
On to `COc1cccc2c1C(=O)c1c(O)c3c(c(O)c1C2=O)CC(O)(C(C)=NO)CC3OC1CC(N)C(O)C(C)O1` (stereo not given), for which the inhibition was -12.8% in [7], 42.6% (active) in assay [8], 79.4% (active) in [2] and 62.3% (active) in assay [3].
Regarding `O=Cc1cn(Cc2cccc([N+](=O)[O-])c2)c2ccccc12`, the inhibition in assay [7] is 39.9%; in assay [8] it was 30.7% (active); in [1], 65.6% (active); in assay [2] it was 74.4% (active); in [3], 80.3% (active); in assay [4], 14.4%.
